From PubChem BioAssay
Hits are enriched below; roughly 28% of the tested compounds scored in any of these assays.
CYP2C19 inhib – blocks human cytochrome P450 2C19; P33261; CYP2C19 Supersomes, luciferin-H EGE luminescence, 30 min; inhibition, % at 5 µM; 96,000 tested, 21% active; AID 778;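 active = CYP2C19 inhibition above a set limit at 5 µM in the primary screen, cut at about 50% in these data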;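 also: plate controls were negative control wells for no effect and 2.5 mM tranylcypromine positive control for full effect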
Target sequence (P33261 whole entry, looked up): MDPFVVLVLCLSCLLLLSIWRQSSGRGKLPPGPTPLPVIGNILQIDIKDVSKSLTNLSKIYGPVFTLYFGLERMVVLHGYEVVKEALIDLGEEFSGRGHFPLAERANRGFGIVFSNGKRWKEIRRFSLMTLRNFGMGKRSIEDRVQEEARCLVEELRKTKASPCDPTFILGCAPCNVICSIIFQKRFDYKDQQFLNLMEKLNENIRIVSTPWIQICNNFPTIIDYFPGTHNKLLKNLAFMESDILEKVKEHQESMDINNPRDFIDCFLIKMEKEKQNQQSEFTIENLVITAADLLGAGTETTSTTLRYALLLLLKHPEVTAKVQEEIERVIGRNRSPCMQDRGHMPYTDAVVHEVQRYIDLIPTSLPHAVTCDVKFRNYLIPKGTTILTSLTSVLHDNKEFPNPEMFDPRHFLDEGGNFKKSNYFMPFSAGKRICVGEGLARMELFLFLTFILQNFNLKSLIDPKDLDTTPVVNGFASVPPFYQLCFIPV
DAT uptake mod – modulates human dopamine transporter uptake under cocaine. Q01959. LLC-PK1 hDAT cells, [14C]-dopamine uptake with cocaine IC80; actives deviate in either direction. B-score at 10 µM. 110,000 tested, 1.3% active. AID 449768;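 active = Z score or B-score, a plate-position-corrected score, falls beyond the plate's 99.7% confidence bounds, in either direction; inactive = both scores lie inside the 99.7% bounds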;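 also: scored against the spread of the other compound wells on the same plate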
CYP2C9 inh – blocks human cytochrome P450 2C9 | CYP2C9 Supersomes, luciferin-H conversion, luminescence | inhibition, % at 5 µM | P11712 | AID 777 | 96,000 tested, 20% active;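 active = blocking of liver enzyme CYP2C9 beyond about 50% at 5 µM, limit read from the data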
CYP2C9 activ – activators of human CYP2C9; P11712; recombinant CYP2C9, luciferin-H conversion, luminescence; hits give high values; factor 1 = untreated enzyme, 0 = blocked; activation factor at 5 µM; 96,000 tested, 1.4% active;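 active = activation factor of 2 or more for CYP2C9 at a 5 µM dose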;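 also: 0 = sulfaphenazole-blocked wells and 1 = vehicle-only wells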
D1 allo mod – D1 dopamine receptor (human) allosteric modulation. P21728. HEK293 D1, CRE-luciferase, dopamine EC30 potentiation; actives deviate in either direction. B-score at 10 µM. 58,000 tested, 5.9% active;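 active = luminescence count or its row- and column-corrected plate score outside the 99.7% band of the plate's sample wells, on either side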
CYP2C19 act – activators of human cytochrome P450 2C19 | P33261 | recombinant CYP2C19, luciferin-H EGE luminescence; hits give high values; 0 = fully inhibited enzyme, 1 = untreated enzyme | activation factor at 5 µM | 96,000 tested, under 10 active;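 active = activation factor of at least 2 at 5 µM in the primary screen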;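 also: 0 = wells with 2.5 mM tranylcypromine and 1 = vehicle-only wells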
Active calls of the source: *; x = no result shown.

SMILES	CYP2C19 inhib	DAT uptake mod	CYP2C9 inh	CYP2C9 activ	D1 allo mod	CYP2C19 act
O=C(c1cccs1)N1CCC(c2nc(-c3ccc(S(=O)(=O)N4CCOCC4)cc3)no2)CC1	18.4	0.958	61.9*	0.4	-1.04	0.8
COc1ccc(OC)c(S(=O)(=O)N2C(C)CCCC2C)c1 (stereo not drawn)	93.2*	1.01	85.4*	0.1	-0.192	0.1
CC1(C)Cc2ccccc2C2CC(O)C(=O)N21 (stereo not drawn)	-6.3	-0.0408	-9.2	1.1	-0.702	1.1
COc1cccc(OCCN2CCN(c3ncnc4c3cnn4-c3ccccc3)CC2)c1	49.6	0.635	47.8	0.5	0.807	0.5
Cc1ccc(C2CN=NC23CCc2ccccc2C3=O)cc1 (stereo not drawn)	74.8*	0.0489	26.3	0.7	x	0.3
CC(C)CNC(=O)CCc1c[nH]c2ccccc12	83.9*	-0.668	-48.1	1.5	x	0.2
C=CCOC(=O)C1=C[C@H](c2cn(C(C)=O)c3ccccc23)[C@@H](CCCO)[C@H](OCC)O1	x	1.75	x	x	x	x
CCOC(=O)CSc1nc(C2CC2)nc2ccccc12	12.3	-1.82	22.6	0.8	0.354	0.9
Cn1c(=O)c2c(nc(CN3CCc4ccccc4C3)n2Cc2ccc(F)cc2)n(C)c1=O	x	0.604	x	x	0.183	x
COC(=O)c1cccc(-n2nnnc2SCC(=O)Nc2nc3c(s2)CCCC3)c1	53.2*	1.35	29.0	0.7	1.25	0.5
Cc1nnc(SCC(=O)NC(=O)NCc2ccco2)n1Cc1ccccc1	16.5	0.476	66.8*	0.3	x	0.8
O=C(Cn1cnc2ccc(Cl)cc2c1=O)c1cccs1	53.9*	-0.0867	31.9	0.7	x	0.5
COc1ccc(C2=NOC(C3(S(=O)(=O)c4ccccc4)CC(O)C3)C2)cc1 (stereo not drawn)	x	0.0555	x	x	x	x
CC(C)(C)c1ccc(Cn2ccc(-c3ccc4c(c3)OCO4)n2)cc1	9.3	0.675	15.8	0.8	x	0.9
Cn1c(SCc2ccc(Br)cc2)nnc1-c1ccncc1	94.2*	0.0929	74.8*	0.3	-0.78	0.1
OCC[C@@H]1C[C@H](O)[C@@H](O)[C@@]2(CCCCO2)O1	x	-0.0348	x	x	x	x
COc1ccc(-n2c(SC)nnc2-c2c[nH]c3ccccc23)cc1	-2.8	-0.0107	7.7	0.9	-0.717	1
COc1ccc(/C=N/OCC(=O)N2CC3(C)CC2CC(C)(C)C3)cc1OC (stereo not drawn)	30.9	2.78*	4.3	1	x	0.7
CC(=O)/C(=N/Nc1cccc(C)c1)N1CCOCC1	66.6*	x	67.5*	0.3	x	0.3
CCN(CC)S(=O)(=O)c1ccc2oc(C(=O)NCc3ccc(C)cc3)c(C)c2c1	41.8	0.265	51.1*	0.5	x	0.6
CCc1ccccc1N(CC(=O)NCc1ccco1)C(=O)c1snc(C(N)=O)c1N	95.0*	1.27	69.4*	0.3	0.484	0.1
C/C(=N/NS(=O)(=O)c1ccc(Cl)cc1)c1cccc(NC(=O)c2ccc(Cl)cc2Cl)c1	74.6*	x	97.3*	0	x	0.3
CN(Cc1ccccc1)C(=O)CN(c1ccc(F)cc1)S(=O)(=O)c1ccc2c(c1)OCCO2	x	0.201	x	x	x	x
O=c1c2c3c(sc2n2cnnc2n1C1CCCCC1)CCC3	13.2	x	14.3	0.9	x	0.9
Cc1cc(C(=O)NCCCN2CCOCC2)n(-c2ccccc2)n1	2.0	-0.906	13.8	0.9	-0.528	1
SMILES	CYP2C19 inhib	DAT uptake mod	CYP2C9 inh	CYP2C9 activ	D1 allo mod	CYP2C19 act
CCOCCOCCC(C(=O)OCC)P(=O)(c1ccccc1)c1ccccc1 (stereo not drawn)	-7.1	0.0174	-12.5	1.1	x	1.1
CCn1c(SCc2nnc(-c3ccccc3)o2)nc2c1c(=O)n(C)c(=O)n2C	10.1	x	2.9	1	-0.386	0.9
COc1cccc(NC(=O)c2nc3nc(C)cc(C(F)F)n3n2)c1	4.1	-0.836	0.1	1	0.779	1
COc1cc(C2C(C#N)=C(N)Oc3cc(C)n(Cc4ccccn4)c(=O)c32)cc2c1OCO2 (stereo not drawn)	x	x	x	x	0.0521	x
CCOc1ccc(NC(=O)N2CCC(n3nnc4cc(C)ccc43)CC2)cc1	88.6*	0.538	59.7*	0.4	x	0.1
CN=C1SC(CC(=O)Nc2cc(Cl)ccc2Cl)C(=O)N1C (stereo not drawn)	59.8*	-0.517	5.8	0.9	0.0116	0.4
CCC(OC(=O)CCc1nc2ccccc2[nH]c1=O)C(=O)c1ccccc1 (stereo not drawn)	99.2*	1.45	79.1*	0.2	1.47	0
O=C(CCC(=O)NC1CCCCCCC1)Nc1nnc(C(F)(F)F)s1	36.2	-0.911	83.0*	0.2	x	0.6
O=S(=O)(Cc1ccccc1)N1CCc2ccccc2C1	96.6*	-0.107	-269.8	3.7*	x	0
CCN(CC)C(=O)CN(c1ccc(F)c(Cl)c1)S(C)(=O)=O	32.9	0.91	-6.6	1.1	0.618	0.7
CCCNC(=O)CN1C(=O)NC2(CCCc3cc(OC)ccc32)C1=O (stereo not drawn)	3.2	0.358	-14.6	1.1	x	1
NC(=O)c1ccc(-c2ccc(Br)cc2)o1	51.3*	-0.372	46.3	0.5	-0.226	0.5
CCCCCC(=O)O[C@]1(C(C)=O)CC[C@H]2[C@@H]3CCC4=CC(=O)CC[C@]4(C)[C@H]3CC[C@@]21C	x	0.57	x	x	-0.16	x
CN(Cc1ccccc1)Cc1nc2c(c(=O)n(C)c(=O)n2C)n1Cc1ccc(Cl)cc1	22.2	0.119	50.3*	0.5	-0.643	0.8
NS(=O)(=O)c1ccc(NC(=O)CCc2ccccc2)cc1	1.0	-0.0477	30.8	0.7	1.19	1
COc1cc(C(CCN2CCCC(C)C2)c2c(OC)cc(OC)c3c2OC(=O)CC3c2ccc(N(C)C)cc2)cc(OC)c1OC (stereo not drawn)	x	-0.223	x	x	x	x
COc1ccc(C)cc1S(=O)(=O)NC1CCCCC1C (stereo not drawn)	85.2*	1.3	89.4*	0.1	-0.0931	0.1
Fc1ccc(C(c2nnnn2Cc2cccs2)N2CCN(c3ccccc3)CC2)cc1 (stereo not drawn)	x	2.2*	x	x	x	x
CCCCNC(=O)CCCn1c(=S)[nH]c2cc3c(cc2c1=O)OCO3	14.9	0.879	59.1*	0.4	-0.029	0.9
COCCCNC(=O)/C=C/c1ccc(Cl)cc1	-9.7	0.555	-1.7	1	x	1.1
Cc1c(C#N)c(N=CN(C)C)c(C(=O)c2ccc(Br)cc2)n1-c1ccc(Cl)cc1	22.6	0.0428	48.6	0.5	x	0.8
Cc1ccc(CSCC(=O)N/N=C/c2ccc(OCC(=O)Nc3ccc(C)cc3)cc2)cc1	28.6	x	29.7	0.7	x	0.7
